The list is not random: actives were taken first. Their share in the collection is about 12%.
L major viab: Leishmania major promastigote growth inhibition, primary screen | Leishmania major promastigotes, resazurin fluorescence viability | inhibition, % at 10 µM | actives 9% (n = 200,000) | AID 1063, 2008; in the data active = inhibition above about 50%;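 note: promastigotes grown with compound for 44 hours at 28 °C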
KCC2 mod: KCC2 cotransporter modulators, thallium flux, primary screen, cell-based, HEK293 KCC2, FluoZin-2 fluorescence, MLSMR | actives 2.2% (n = 190,000) | B-score of Tl+ flux slope (higher = more flux/activation; lower = inhibition) at 10 µM | KCC2 cells, thallium flux FluoZin-2 fluorescence | Solute carrier family 12 member 5 (Homo sapiens), Q9H2X9;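 active = thallium flux slope and its plate-corrected score both differing from the plate sample mean at a set confidence after two filtering rounds, in either direction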;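 note: slope of fluorescence scaled to starting intensity during 10 to 20 s after thallium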
m-calpain inh: inhibitors of pig calpain II, primary screen, biochemical, fluorogenic peptide substrate, 1536-well. purified calpain II, 30 min. inhibition, % at 16 µM. actives 0.37% (n = 220,000). AID 1236, 2008;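 active = inhibition above about 50%, limit read from the data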
WT yeast gro inh: growth inhibition of WT strain, primary screen, mitochondrial fusion inhibitor project, WT and mutant strains, chemical genetic; mitochondrial fusion phenotypic screen; actives 2.1% (n = 190,000); inhibition, % at 10 µM; in the data active = inhibition above about 58%; tested in S. cerevisiae
ROMK mod: ROMK potassium channel modulators, primary screen, cell-based, thallium flux, MLSMR library; ATP-sensitive inward rectifier potassium channel 1 (Homo sapiens), P48048; Tet-inducible ROMK, thallium flux fluorescence; actives lie on both sides; B-score at 10 µM; actives 2% (n = 130,000); AID 1918, 2009;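 active = signal ratio slope over the read window, or its plate-corrected B-score, at least 3 SD from the plate mean, either direction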;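 note: B-score of the F/F0 ratio slope over 7 to 12 s after thallium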
Target sequence (P48048 whole entry, looked up): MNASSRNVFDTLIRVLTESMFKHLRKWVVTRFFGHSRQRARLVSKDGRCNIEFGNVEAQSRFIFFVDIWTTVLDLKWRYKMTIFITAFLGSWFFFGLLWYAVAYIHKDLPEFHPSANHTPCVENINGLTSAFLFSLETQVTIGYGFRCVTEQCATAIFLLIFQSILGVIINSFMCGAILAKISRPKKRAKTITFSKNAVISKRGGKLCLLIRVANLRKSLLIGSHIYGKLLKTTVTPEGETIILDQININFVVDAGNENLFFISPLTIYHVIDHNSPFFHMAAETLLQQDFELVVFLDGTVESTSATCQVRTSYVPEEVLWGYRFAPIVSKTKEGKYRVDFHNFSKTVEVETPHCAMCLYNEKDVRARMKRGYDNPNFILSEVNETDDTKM
* hit, by the source's call; x = not tested or not shown.

SMILES | L major viab | KCC2 mod | m-calpain inh | WT yeast gro inh | ROMK mod
CCN(CC)S(=O)(=O)c1cnccc1N1CCN(c2cccc(Cl)c2)CC1 | 100* | 0.007 | -4 | 58* | 0.69
CCCCC(=O)Nc1ccc(NC(=S)NC(=O)CC)cc1OC | 6 | 0.1 | 6 | 0 | -0.78
c1ccc2c(c1)Cc1cc(CN3CCOCC3)ccc1-2 | 21 | -0.5 | -2 | 11 | x
Cc1ccc(S(=O)(=O)N2CCN(C(=O)C3Cc4ccccc4CN3C(=O)c3ccco3)CC2)cc1 (stereo not drawn) | -6 | -0.39 | -62 | 4 | 0.021
CN(C)S(=O)(=O)c1ccc(N2CCCC2)c(C(=O)Nc2nc3ccccc3s2)c1 | 2 | -1.7 | -50 | 8 | -0.063
C=CCC(=O)OCC(=O)Nc1ccc(Oc2ccccc2)cc1 | 97* | x | x | -6 | 0.0051
CC(C)[C@H](NC(=O)c1ccccc1Cl)C(=O)Nc1nc(-c2ccccn2)cs1 | 99* | -3.1 | -27 | 40 | 0.23
COc1cc(OC)c(NS(=O)(=O)c2cc(C(=O)OCC(=O)NCC3CCCO3)ccc2OC)cc1Cl (stereo not drawn) | -5 | 0.56 | 16 | 5 | 0.63
COc1ccc(C(=O)C[n+]2cccc(C)c2C)cc1[N+](=O)[O-] | -7 | 0.84 | -33 | -4 | x
COc1ccc(CN2CCCC(CNC(=O)c3ccc(F)cc3)C2)c(C)c1C (stereo not drawn) | 80* | -0.24 | -1 | -4 | -0.034
COCC(=O)Nc1cc(C(=O)Nc2ccccc2)ccc1Cl | -2 | x | -10 | 5 | 0.45
COc1ccccc1CNc1cc(CSc2ccc(Cl)cc2)nc(C)n1 | 57* | x | 13 | 46 | -1.2
COc1cccc(C(=O)N(c2ccccc2)C2C=CS(=O)(=O)C2)c1 (stereo not drawn) | -6 | -0.16 | -7 | 1 | -0.24
COc1ccc(N2CCN(CC(=O)c3c[nH]c4ccccc34)CC2)cc1 | x | 0.35 | 0 | x | x
CCOc1ccc(NC(=O)CCC(=O)c2ccc(-c3ccccc3)cc2)cc1 | 50* | 0.94 | -6 | -20 | -0.044
Cc1ncsc1C(=O)N1N=C2/C(=C/c3ccccc3)CCCC2C1c1ccccc1 (stereo not drawn) | 99* | x | -77 | 71* | x
O=C1CCCN1CCCNCC(=O)N1c2ccccc2Sc2ccccc21 | 1 | -0.14 | -16 | -37 | -0.74
CCOC(=O)c1ccc(NC(=O)C2CCCN(S(=O)(=O)c3ccc(F)cc3)C2)cc1 (stereo not drawn) | 59* | -0.27 | 4 | 26 | 0.34
Clc1cc(Sc2ccc(Br)cc2)nnc1-c1ccccc1 | 30 | -3 | 5 | 37 | x
Cc1ccc(C(=O)Cn2nnc(-c3cccs3)n2)cc1 | x | -0.079 | -21 | x | x
Cc1ccc2c(c1)-c1c(ssc1=S)C(C)(C)N2C(=O)CSC1=NCCS1 | 87* | x | 11 | 32 | x
CC12C(=O)N(c3cccc(OC(=O)c4ccco4)c3)C(=O)C1C1c3ccccc3C2c2ccccc21 (stereo not drawn) | 20 | -0.011 | -27 | 32 | -0.9
COc1ccc(NC(=O)c2nn(C)c(=O)c3ccccc23)cc1S(=O)(=O)Nc1ccccc1Cl | 60* | 0.4 | -191 | 20 | -0.17
O=C(c1ccc(S(=O)(=O)N2CCOCC2)cc1)N1CCN(S(=O)(=O)c2ccc(Cl)s2)CC1 | x | -0.41 | -12 | x | x
CCN(C(=O)CCc1nc(-c2ccccc2F)no1)c1cc(OC)ccc1OC | 24 | x | 13 | 1 | x
SMILES | L major viab | KCC2 mod | m-calpain inh | WT yeast gro inh | ROMK mod
N#Cc1cc2sc3nc4ccccc4n3c2cc1C#N | -5 | x | -44 | 4 | x
CCOC(=O)C1CCCN(Cc2ccc3c(c2)OCO3)C1 (stereo not drawn) | 92* | -0.23 | -6 | -3 | x
CCOc1ccccc1Cn1c(=O)sc2ccccc21 | 16 | -1.1 | 51* | 19 | 0.29
Cc1noc(C)c1C1(O)CCCCCCCCCCC1 | 19 | -0.13 | 5 | 12 | -1.2
Cc1ccc(NC(=O)Cc2c[nH]c3ccccc23)cc1S(=O)(=O)N1CCCCCC1 | 92* | -0.79 | -9 | -3 | -0.52
COC(=O)c1ccc(NC(=O)C(=O)N2CCN(C(=S)Nc3ccc(C)cc3)CC2)cc1 | 66* | 1.9 | 5 | 19 | -1.1
Cc1occc1-c1nnc(SCC(=O)N2CCOCC2)n1CC(C)C | 2 | x | 9 | -7 | x
O=C(c1c(F)c(F)c(F)c(F)c1F)N(Cc1ccccc1)Cc1ccccc1 | 8 | -0.1 | 11 | 66* | x
O=c1c2c(nc3cc(-c4ccccc4)[nH]n13)CCC2 | 3 | 0.9 | x | 18 | x
COc1ccccc1-n1nnnc1SCc1ccccc1 | 6 | x | -10 | 10 | -0.97
CCNc1nc(N2CCOCC2)nc(N(c2ccccc2)c2ccccc2)n1 | -3 | x | -49 | -2 | 0.83
CCOC(=O)c1ccc(Nc2ncccc2[N+](=O)[O-])cc1 | -2 | 1.5 | -1 | 2 | -0.7
Cc1cc(NC(=S)Nc2ccccc2)ccc1Br | 97* | x | 25 | -5 | x
COC(=O)[C@H]1CCCN1C(=O)Nc1cccc(Oc2c(F)c(F)c(F)c(F)c2F)c1 | 38 | 0.18 | 14 | 19 | 0.78
N=c1n(CCN2CCCCC2)c2ccccc2n1CC(O)c1cccc(Br)c1 (stereo not drawn) | 100* | 0.22 | -8 | -6 | x
COc1cc(CN2CCN(Cc3ccc(C)cc3)C(CCO)C2)cc(OC)c1O (stereo not drawn) | -4 | 0.044 | -1 | 5 | -0.45
CCCCCCCCNC(=O)c1cccnc1SCC(=O)Nc1ccccc1OC | 82* | -1.2 | 34 | 19 | 0.081
O=S(=O)(NC1CCCCC1Nc1ccc(Cl)cc1)c1ccccc1 (stereo not drawn) | 91* | -0.63 | 27 | 28 | -0.19
O=C(N/N=C/C(Br)=C\c1ccccc1)c1cccs1 | x | 1.9 | -5 | x | x
Cc1ccc(C)c(-c2csc(N/N=C/c3ccco3)n2)c1 | 15 | 0.018 | -58 | 38 | -0.35
CNC(=O)c1sc(-c2cccs2)nc1C | 8 | 0.062 | -15 | -13 | -0.4
CCOc1ccc(-c2nn(-c3ccccc3)cc2/C=C2\SC(=S)N(Cc3ccco3)C2=O)cc1 | -6 | 1.8 | -50 | -10 | x
CCc1ccc(NC2=CC(=O)CC(c3ccco3)C2)cc1 (stereo not drawn) | 63* | -1.1 | 5 | x | x
O=C(Nc1cccc(-c2nc3ccccc3[nH]2)c1)c1cccc(NC(=O)c2ccco2)c1 | 82* | x | -236 | -51 | x
CCC(C(=O)Nc1ccccc1OC)n1c(C(=O)OC)cc2ccsc21 (stereo not drawn) | 29 | -2.6 | -1 | 47 | x

Compound activity as filed in PubChem BioAssay.
